Screen size: about 270,000 compounds; about 5,800 (2.1%) were called active. About 16% were inconclusive and are not listed. The call rests on the fitted dose curve; in most records, active means well fitted inhibition curve with a large enough effect; inconclusive means small, poorly fitted or top-dose-only effect; inactive means flat fitted curve, though single readings scatter. What follows is part of a selection rich in actives, with near analogues and random picks from the rest.
Each compound was assayed against Microtubule-associated protein tau (Homo sapiens) (UniProt P10636) (assay: qHTS for Inhibitors of Tau Fibril Formation, Thioflavin T Binding). Conditions: recombinant tau K18 P301L (four-repeat tau fragment), heparin-induced fibrillization, ThT fluorescence; series mostly up to 57.4 µM; activity, negative = inhibition: at the top concentration.
Outline: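 Heparin-induced fibrillization of the P301L-mutant K18 repeat-domain fragment of human tau was followed by ThT binding in quantitative high-throughput format.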
Further: nearly all actives have a fitted effect of over 55% in size.
On the % scale 0 is the no-effect control and ±100 the full control effect; potency means the concentration at half of the fitted maximal effect.

Microtubule-associated protein tau (Homo sapiens), sequence (P10636 561-689 P618L limits assumed): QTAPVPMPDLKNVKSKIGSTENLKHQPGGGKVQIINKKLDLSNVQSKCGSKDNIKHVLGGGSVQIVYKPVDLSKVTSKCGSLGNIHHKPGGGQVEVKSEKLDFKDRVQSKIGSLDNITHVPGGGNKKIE

Row | SMILES | activity, negative = inhibition | Potency
1 | COc1ccc(Cn2ccc3nc(C)c(C(=O)Nc4ccc(C)c(F)c4)cc3c2=O)cc1 | -2.05% (inactive) | 
2 | O=C(CN1C(=O)CCn2nc(-c3ccccc3)cc21)NCc1ccccc1 | -0.0678% (inactive) | 
3 | Cc1ccccc1C(CC(=O)c1cccs1)C(C#N)C#N (stereo not given) |  | 25.1 µM (active)
4 | Cc1ccc(NC(=O)Cc2ccc(NC(=O)N3CCCCc4ccccc43)cc2)cc1 | 0.89% (inactive) | 
5 | COc1cccc(C(=O)Nc2ccc(-c3cc(C(F)(F)F)nn3-c3ccccc3)cc2)c1 | -2.4% (inactive) | 
6 | O=C(Nc1ccccc1Cl)N1CCC(CN2CCCCC2)CC1 | 0.774% (inactive) | 
7 | CC1CCC(NS(=O)(=O)c2ccc3c(c2)n(C)c(=O)c(=O)n3C)CC1 (stereo not given) | -10.1% (inactive) | 
8 | CCc1nnc(SCC(=O)Nc2cc(OC)ccc2OC)nc1CC | -13.1% (inactive) | 
9 | CCC(=O)N1c2ccccc2CC1C(=O)N1CCN(c2ccccc2F)CC1 (stereo not given) | 12% (inactive) | 
10 | Cc1cc(C(=O)COC(=O)CCCN2C(=O)c3ccccc3C2=O)c(C)n1C | -9.79% (inactive) | 
11 | COc1ccc(-c2nc3ccccc3o2)cc1NC(=O)c1cc([N+](=O)[O-])ccc1N1CCOCC1 | -9.81% (inactive) | 
12 | COc1ccc(Cl)cc1NC(=O)CCn1c(=O)c2cccn2c2ccccc21 | -13.7% (inactive) | 
13 | CC1(C)CC(CC(=O)O)C(=O)O1 (stereo not given) | -2.28% (inactive) | 
14 | Cc1cccc(C)c1NC(=O)CSc1ccc([N+](=O)[O-])cn1 | -7.69% (inactive) | 
15 | CCN1CCN(c2ncc3c(n2)CC(c2ccccc2O)CC3=O)CC1 (stereo not given) | -2.07% (inactive) | 
16 | CCOc1cccc(/C=N/NC(=S)NCCN2CCOCC2)c1O | -6.58% (inactive) | 
17 | O=C(c1ccc(Cl)c([N+](=O)[O-])c1)N1CCN(c2ccccc2)CC1 | 4.34% (inactive) | 
18 | Cc1ccc(NN=Nc2nc3c([nH]2)c(=O)n(C)c(=O)n3C)cc1 |  | 28.2 µM (active)
19 | Cc1cc(C)c(/C=C2\C(=O)Nc3ccccc32)[nH]1 |  | 3.16 µM (active)
20 | CC(C)c1ccc(C2CC(=O)N3CN(C4CCCCC4)CSC3=C2C#N)cc1 (stereo not given) |  | 22.4 µM (active)
21 | CCOC(=O)c1c(NC(=O)COc2cc(C)ccc2C(C)C)sc(C)c1C |  | 25.1 µM (active)
22 | COc1cc(-c2noc(-c3ccc(N4CCCC4)c([N+](=O)[O-])c3)n2)cc(OC)c1OC | 1.35% (inactive) | 

Row | SMILES | activity, negative = inhibition | Potency
23 | Cc1ccccc1CN1CCC(CNC(=O)c2cc3ccc4cccnc4c3[nH]2)CC1 | 3.15% (inactive) | 
24 | CCCCNC(=O)Nc1c(C)cc(SC#N)cc1C |  | 22.4 µM (active)
25 | S=C(NCCc1ccccc1)N1CCCCC1 | -8.68% (inactive) | 
26 | CCOC(=O)c1sc(=S)n2c1[nH]c(=O)c1ccc(C(=O)OC)cc12 |  | 7.08 µM (active)
27 | COc1ccc(Cl)cc1NC(=O)C(C)Sc1nc2c(c(=O)[nH]1)CCCC2 (stereo not given) | 6.23% (inactive) | 
28 | CCCNC(=O)C1CCN(c2nc3ccc(C)cc3[nH]2)CC1 | -0.761% (inactive) | 
29 | CCS(=O)(=O)c1cc([N+](=O)[O-])c(Sc2ccccc2N)s1 |  | 10 µM (active)
30 | Cc1cccc(-n2ccnc2SCC(=O)Nc2cccc3ccccc23)c1C | -14.8% (inactive) | 
31 | COc1ccccc1C1/C(=C(/O)c2ccc(OC(C)C)cc2)C(=O)C(=O)N1c1cc(C)on1 (stereo not given) | -3.88% (inactive) | 
32 | Cc1[nH]c2ccccc2c1/C=N\NC(=O)Cn1nnc(-c2ccccc2)n1 | 3.95% (inactive) | 
33 | Cc1ccc(C(=O)COC(=O)CCCC(=O)NC2CCCCC2)cc1[N+](=O)[O-] | -0.262% (inactive) | 
34 | O=[N+]([O-])c1cc(Cl)cc(/C=N/NC(=S)Nc2cc(S(=O)(=O)N3CCOCC3)ccc2Cl)c1O |  | 3.16 µM (active)
35 | CC(C)c1ccc(Nc2nnc(SCC(=O)c3nnc(-c4ccccc4)o3)s2)cc1 |  | 17.8 µM (active)
36 | CCc1ccc(NS(=O)(=O)c2ccc3[nH]cc(C(=O)NCCc4cccc(C)c4)c(=O)c3c2)cc1 | -0.768% (inactive) | 
37 | C=Cc1ccc(Cn2c(C(=O)O)c(CNC3CCCC3)c3ccc(C)cc32)cc1 | -6.7% (inactive) | 
38 | c1cnc(Nc2nc(-c3ccc4ccccc4c3)cs2)nc1 | -9.51% (inactive) | 
39 | Cc1c(Cl)cccc1NC(=O)C(=O)NCCc1csc2nc(-c3ccccc3F)nn12 | 1.36% (inactive) | 
40 | CC1CCN(S(=O)(=O)c2ccc3c(ccn3CCC(=O)NCc3ccc(N(C)C)cc3)c2)CC1 | -18.4% (inactive) | 
41 | O=C(COC(=O)Cc1ccc(F)cc1)Nc1cc(S(=O)(=O)N2CCOCC2)ccc1N1CCCC1 | 3.5% (inactive) | 
42 | COc1ccccc1CCNC(=O)c1cccn1-c1nnc(N2CCCCC2)s1 | 6.81% (inactive) | 
43 | COc1ccc(CNC(=O)COCc2cc(-c3cccs3)on2)cc1OC | 3.85% (inactive) | 
44 | O=C(CSc1nc2ccc([N+](=O)[O-])cc2[nH]1)c1ccc(Cl)cc1 | -14.3% (inactive) | 

Row | SMILES | activity, negative = inhibition | Potency
45 | CCOC(=O)CC1C(=O)NCCN1c1nc2c(C)cccn2c(=O)c1/C=C1\SC(=S)N(C(C)CC)C1=O (stereo not given) |  | 7.94 µM (active)
46 | COc1ccc(C)cc1NC(=O)C(=O)NCCc1sc(-c2cccc(C)c2)nc1C | -12.3% (inactive) | 
47 | COc1ccc(NS(=O)(=O)c2cc(NC(=O)/C=C/c3cc(OC)c(OC)c(OC)c3)ccc2N2CCCCC2)cc1 | -3.88% (inactive) | 
48 | O=C1Nc2ccc(Br)cc2/C1=N/N=C/C1=C(N2CCOCC2)C(=C\c2ccccc2)/CC1 |  | 4.47 µM (active)
49 | Cc1ccc(C2C3=C(Nc4[nH]n(-c5ccccc5)c(=O)c42)c2ccccc2C3=O)cc1 (stereo not given) |  | 7.94 µM (active)
50 | Cc1ccc(-c2nnc(SCC(=O)NCc3ccccc3)nc2-c2ccc(C)cc2)cc1 | -6.11% (inactive) | 
51 | O=C(CN1CCN(c2ccccn2)CC1)N1CCc2ccccc21 | -14.3% (inactive) | 
52 | COc1ccc(Cn2ccn(Cc3cccc(OC)c3)c(=O)c2=O)cc1 | -1.27% (inactive) | 
53 | O=C(CN1C(=O)COc2ccc(S(=O)(=O)N3CCCCCC3)cc21)N1CCN(c2cccc(C(F)(F)F)c2)CC1 | -6.43% (inactive) | 
54 | C/C(=N\Nc1cccc(C(=O)O)c1)c1ccc2c(c1)Nc1ccccc1S2 |  | 5.01 µM (active)
55 | CN(C)c1ccc(-n2cccc2/C=C2/SC(=Nc3ccc(F)cc3)NC2=O)cc1 | -15.4% (inactive) | 
56 | Cn1cc(/C=C/c2nc3ccccc3c(=O)n2-c2cccc([N+](=O)[O-])c2)c2ccccc21 | -5.45% (inactive) | 
57 | CC1CCCN(S(=O)(=O)c2ccc3[nH]c(=O)cc(C(=O)NCCc4ccc(Cl)cc4)c3c2)C1 (stereo not given) | 6.2% (inactive) | 
58 | CCN(CC)S(=O)(=O)c1ccc2c(c1)nc(CN(C)C(=O)Nc1ccc(Cl)cc1)n2C | 7.41% (inactive) | 
59 | CCc1nn(CCCC(=O)NCc2ccc(C)cc2)c(=O)c2cc3occc3n12 | -5.1% (inactive) | 
60 | CC(=O)Nc1ccc(-c2csc(NC=C3C(=O)OC(C)(C)OC3=O)n2)cc1 | -12.1% (inactive) | 
61 | Cc1ccc(N2CC(NC(=O)Cc3cccs3)CC2=O)cc1 (stereo not given) | -5.96% (inactive) | 
62 | O=C(NCc1ccccc1)c1ccc2c(c1)nc1n2CCCCC1 | -5.97% (inactive) | 
63 | NC1=NC(c2cc(F)cc(F)c2)n2c(nc3ccccc32)N1 (stereo not given) | -4.05% (inactive) | 
64 | COc1ccc(CCNC(=O)CCCn2c(=O)c3ccccc3n(Cc3ccc(F)cc3Cl)c2=O)cc1OC | -15.2% (inactive) | 
65 | Cc1ccc(C(=O)Nc2c(C(=O)NC(C)(C)C)oc3ccccc23)cc1 | -0.42% (inactive) | 

From PubChem BioAssay AID1460 (National Center for Advancing Translational Sciences (NCATS), 2008)
